PD-1 reversal = reversal of PD-1 mediated T-cell inhibition | 29,000 tested, under 10 active | activation, % (concentration not given with the values) | AID 2316 | primary human CD4 T cells, PD-L1 beads, CellTiter-Glo 96 h; call rule not given here;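 also: 0% = median vehicle wells and 100% = positive control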
NOMO-1 viab = STK33 inhibitor candidate reducing NOMO-1 cell viability; NOMO-1 AML viability, CellTiter-Glo luminescence, 72 h; inhibition, % (no concentration beside the values); 37,000 tested, 7.5% active; in the data active = inhibition above about 80%; inconclusive = no clear call, values can overlap the other calls
Hedgehog inh = Sonic Hedgehog pathway inhibition | Shh-LIGHT2 Gli-luciferase reporter, 30 h | inhibition, % (test concentration not listed) | 22,000 tested, 2.1% active | AID 2313;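 active = mean inhibition across valid replicates above about 65%, limit read from the data; inconclusive = mean under the limit, yet half or more replicates past it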;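 also: pathway switched on by Shh-conditioned medium diluted 1 in 25 in low serum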
MITF inh = MITF inhibition. 37,000 tested, 0.28% active. inhibition, % (no concentration beside the values). TRPM1 promoter luciferase, luminescence, 24 h. AID 2240; in the data active = inhibition above about 85%; inconclusive = no clear call, values can overlap the other calls; inactive = below about 68%;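 also: human melanocyte line stably carrying TRPM1 promoter luciferase reporter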
* marks the source's active call; other numbers are inactive results; ? = inconclusive; . = not tested or not shown; ! = not confirmed by another sample. Most compounds without a hit are left out; they make up all but 7.8% or so of the library.

SMILES	PD-1 reversal	NOMO-1 viab	Hedgehog inh	MITF inh
C[C@H]1CN([C@@H](C)CO)C(=O)c2cc(NC(=O)Nc3ccc(C(F)(F)F)cc3)ccc2O[C@H]1CN(C)Cc1ccc(Cl)c(Cl)c1	0.3	106.9*	40.7	34.7
Cc1ccc(S(=O)(=O)Nc2cccc3cccnc23)c([N+](=O)[O-])c1	-14.5	121.0*	.	52.3
C[C@@H]1CN([C@@H](C)CO)C(=O)c2cccc(NC(=O)Nc3ccc4c(c3)OCO4)c2O[C@H]1CN(C)Cc1ccc(Oc2ccccc2)cc1	-0.4	95.3*	-34.8	23.9
CCOC(=O)c1cc(C)nc(Sc2ccccc2NC(=O)c2cccc(C(F)(F)F)c2)c1C#N	-0.7	114.2*	1.0	-0.9
Cc1c(C(=O)Nc2ccccc2C(=O)NCc2ccco2)cccc1[N+](=O)[O-]	-0.2	18.4	.	6.1
Cc1noc(C)c1S(=O)(=O)Nc1ccc2c(c1)CC(=O)N([C@H](C)CO)C[C@@H](C)[C@H](CN(C)Cc1ccc(-c3ccccc3)cc1)O2	.	44.1	4.5	-2.5
C=C1C(=O)O[C@H]2C1[C@H](OC(=O)/C(C)=C/CO)C/C(C)=C\CC[C@@]1(C)OC21 (some centres not stated)	-28.1	121.6*	26.3	-8.8
COc1ccc(S(=O)(=O)Nc2ccc3c(c2)CC(=O)N([C@@H](C)CO)C[C@H](C)[C@@H](CN(C)Cc2ccc(Oc4ccccc4)cc2)O3)cc1	-1.0	64.4	17.6	13.3
COc1ccc(NC(=O)Nc2cccc3c2O[C@@H](CN(C)C(=O)Nc2ccc(C(F)(F)F)cc2)[C@H](C)CN([C@@H](C)CO)C3=O)cc1	0.2	18.3	6.9	-5.0
Cc1ccc(S(=O)(=O)Nc2ccc3c(c2)CC(=O)N([C@H](C)CO)C[C@H](C)[C@H](CN(C)Cc2ccccc2)O3)cc1	2.8	98.1*	25.0	-1.6
Cc1ccc(N(C(C)C(=O)Nc2cccc(C)c2C)S(C)(=O)=O)cc1 (configuration not stated)	0.7	32.2	.	4.1
COc1ccc(OC)c(-n2c(=S)[nH]c3cc(C(=O)Nc4ccc(C)c(Cl)c4)ccc3c2=O)c1	-0.3	-10.8	-29.9	0.4
CC(C)NC(=O)N(C)C[C@H]1Oc2c(NC(=O)Nc3ccc(C(F)(F)F)cc3)cccc2C(=O)N([C@H](C)CO)C[C@H]1C	-3.5	114.7*	-15.5	12.3
Cc1ccc(-c2nc(SCC(=O)c3ccccc3)n[nH]2)cc1	.	15.1	.	-47.6
C[C@H]1CN([C@@H](C)CO)C(=O)c2cc(NC(=O)Nc3ccc(F)cc3)ccc2O[C@H]1CN(C)Cc1ccc(-c2ccccc2)cc1	-0.1	111.5*	48.2	20.5
COc1ccc(NC(=O)Nc2ccc3c(c2)C(=O)N([C@H](C)CO)C[C@H](C)[C@H](CN(C)Cc2ccc(Cl)c(Cl)c2)O3)cc1	-0.6	108.9*	7.3	28.3
C[C@H]1CN([C@@H](C)CO)C(=O)Cc2cc(NS(=O)(=O)c3ccccc3)ccc2O[C@@H]1CN(C)Cc1ccc(-c2ccccc2)cc1	0.8	112.5*	11.1	11.1
C[C@@H]1CN([C@@H](C)CO)C(=O)c2cccc(NC(=O)c3ccc(-c4nccs4)cc3)c2O[C@H]1CN(C)Cc1ccccc1	-4.6	88.2*	0.7	64.3
CS(=O)(=O)CS(=O)(=O)C1=C(N2CCOCC2)C2CCN1CC2	-0.5	14.2	-6.7	-10.2
C[C@@H]1CN([C@H](C)CO)C(=O)c2cccc(NC(=O)NC3CCCCC3)c2O[C@@H]1CN(C)Cc1ccc(Oc2ccccc2)cc1	-1.7	59.9	7.1	1.5
CC1(C)N=C(NC(=O)NC(=O)c2ccccc2Cl)N(c2ccccc2)O1	-0.7	1.7	-30.0	-16.6
COc1ccc(S(=O)(=O)N(C)C[C@@H]2Oc3ccc(NC(=O)Nc4ccc(C(F)(F)F)cc4)cc3CC(=O)N([C@@H](C)CO)C[C@@H]2C)cc1	-3.7	102.2*	-31.9	49.6
C[C@@H]1CN([C@@H](C)CO)C(=O)c2cccc(NS(=O)(=O)c3ccc(Cl)cc3)c2O[C@@H]1CN(C)Cc1ccc(C(=O)Nc2ccccc2N)cc1	-4.5	128.2*	.	34.7
O=c1[nH]c(-c2ccccc2)nnc1/C=C(\O)c1cccs1	1.0	19.2	-37.7	-16.3
C[C@@H]1CN([C@@H](C)CO)C(=O)c2cc(NS(=O)(=O)c3ccc(F)cc3)ccc2O[C@@H]1CN(C)Cc1ccc(-c2ccccc2)cc1	-2.5	111.4*	.	31.2
C[C@H]1CN([C@@H](C)CO)C(=O)Cc2cc(NC(=O)Nc3ccc(C(F)(F)F)cc3)ccc2O[C@H]1CN(C)S(=O)(=O)c1ccccc1	-2.3	102.0*	-9.2	22.8
